GLP1R ag: qHTS of GLP-1 Receptor Agonists; Glucagon-like peptide 1 receptor (Homo sapiens), P43220; HEK293 GLP-1R CRE-luciferase, luminescence, 4-6 h; cells express a hypersensitive GLP-1R form; Potency, µM (titrated, usually from 45.6 µM), for the others: at the top dose activation, most hits filed as activators; 0.007% of 380,000 active; further: potency means the concentration at half of the fitted maximal effect; % of control where 0% means no effect
Target sequence (P43220 whole entry, looked up): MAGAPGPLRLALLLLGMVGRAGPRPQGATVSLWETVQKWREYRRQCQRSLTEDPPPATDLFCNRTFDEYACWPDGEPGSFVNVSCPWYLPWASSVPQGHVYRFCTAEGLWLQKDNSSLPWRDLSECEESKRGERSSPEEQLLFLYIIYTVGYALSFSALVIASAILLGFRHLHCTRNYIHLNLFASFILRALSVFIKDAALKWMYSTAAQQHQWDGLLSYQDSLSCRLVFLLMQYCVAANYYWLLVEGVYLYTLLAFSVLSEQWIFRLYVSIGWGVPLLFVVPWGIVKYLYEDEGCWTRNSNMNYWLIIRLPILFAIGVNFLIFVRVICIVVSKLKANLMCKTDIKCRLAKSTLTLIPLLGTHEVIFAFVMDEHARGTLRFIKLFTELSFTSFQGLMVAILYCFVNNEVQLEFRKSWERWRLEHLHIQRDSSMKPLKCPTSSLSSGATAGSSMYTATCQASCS
KCNH2 WT inh: qHTS for Inhibitors of KCHN2 3.1: Wildtype qHTS. U2OS, BacMam KCNH2, thallium flux FluxOr; stronger effect = lower value. Voltage-gated inwardly rectifying potassium channel KCNH2 (Homo sapiens), Q12809. 0.37% of 340,000 active. activity change, % at 1.84 µM;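 active means maximum activity change below -70%; inconclusive means maximum activity change between -70% and -50%; inactive means maximum activity change above -50%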; further: on the % scale 0 is the no-effect control and ±100 the full control effect
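U2OS cells were transduced with wild-type KCNH2 virus (2.03 x 10^8 / mL) for 4 h at room temperature, then cultured overnight at 37 C. Thallium flux was read with FluxOr dye. Rate constants were normalized to DMSO controls.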
GLP1R cytotox: qHTS of GLP-1 Receptor Inverse Agonists: Cytotox Screen. HEK293 cAMP-luciferase reporter cells, luminescence, 24 h. Potency, µM (series often up to 38.3 µM), inactives show at the top dose activity change, negative = inhibition, most hits filed as inhibitors. 0.13% of 410,000 active. AID 624418, 2012;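 further: loss of luciferase light is scored as toxicity; potency means the concentration at half of the fitted maximal effect; on the % scale 0 is the no-effect control and ±100 the full control effect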
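Quantitative HTS format, 1536 wells, 200 cells/uL seeded. Compounds: 23 nL, 24 h, 37 °C. Detection: luciferase reagent, luminescence at 12 min RT; decreased signal taken as cytotoxic.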
GLP-1R inv ag: qHTS of GLP-1 Receptor Inverse Agonists (Inhibition Mode); Glucagon-like peptide 1 receptor (Homo sapiens), P43220; HEK293 GLP-1R CRE-luciferase, luminescence, 24 h; GLP-1R form is constitutively active; Potency, µM (highest dose often 38.3 µM), for the others: top-dose activity change, negative = inhibition, hits mostly inhibitors; 1.6% of 410,000 active; AID 624417, 2012; further: potency means the concentration at half of the fitted maximal effect; on the % scale 0 is the no-effect control and ±100 the full control effect; nearly all actives have a fitted effect of over 55% in size
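Stable HEK293 clone (constitutively active GLP-1R + cAMP-response luciferase); 200 cells/uL plated, 12 h pre-culture, compound 24 hr, 37 deg C/5% CO2; detection reagent 12 min RT; luminescence.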
GLS inh: qHTS for Inhibitors of Glutaminase (GLS); GLS enzymatic activity, qHTS titration; Glutaminase kidney isoform, mitochondrial (Homo sapiens), O94925; 0.21% of 410,000 active; Potency, µM (series often up to 45.5 µM), for inactives: at the highest dose activity change, negative = inhibition, most hits filed as inhibitors; further: potency means the concentration at half of the fitted maximal effect; on the % scale 0 is the no-effect control and ±100 the full control effect
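Assay buffer: 45 mM KH2PO4 pH 8.2, 0.02% Tween-20. hKGA acts on L-glutamine (1 mM solution added); product glutamate is reported by an oxidase/peroxidase Amplex Red coupling, with fluorescence taken at baseline and 30 min.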
KCNH2 3.1 inh: qHTS for Inhibitors of KCHN2 3.1: Mutant qHTS; AID 720553, 2013; Potassium voltage-gated channel subfamily H member 2, brain isoform KCNH2 3.1 (human); 0.95% of 340,000 active; U2OS KCNH2 3.1, thallium flux FluxOr; stronger effect = lower value; activity change, % (tested at about 1.8 µM);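 active means maximum activity change below -70%; inconclusive means maximum activity change from -70% to -50%; inactive means maximum activity change above -50%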;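 further: thallium influx rate constant from kinetic fluorescence after stimulation buffer; on the % scale 0 is the no-effect control and ±100 the full control effect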
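Normalized rate constant (relative to positive and negative DMSO controls) derived from a 2 min kinetic fluorescence read after stimulation; U2OS cells expressing the 3.1 isoform via virus at 1.77 x 10^8 /mL.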
The depositor's hits bear a star; i = inactive; ? = inconclusive; / = no result given. Sampled rows, rich in hits. Any-hit rate of the full collection: about 2.8%. Unless noted, the call rests on the fitted dose curve; in most records, active means well fitted curve in the direction sought with a large enough effect; inconclusive means small, poorly fitted or top-dose-only effect, or another doubt; inactive means no such curve, though single readings can be large; an effect the other way counts as inactive or inconclusive.

SMILES	GLP1R ag	KCNH2 WT inh	GLP1R cytotox	GLP-1R inv ag	GLS inh	KCNH2 3.1 inh
COCCN(CC(=O)Nc1cccc(C)c1C)C(=O)c1ccc(-n2cccn2)cc1	8%	11	3%	14%	-4%	-15
Cc1ccc(NC(=O)CN(C)C(=O)c2ccccc2Cc2ccccc2)cc1	7%	5	-9%	10µM*	0%	-10
O=C(Nc1cccc(Cl)c1)C1C2CCC3C(CCC21)C3(Cl)Cl (centres undefined)	-9%	3	-35%	5.6µM*	1%	2
COc1ccc2c(c1)CCc1c(C(=O)N3CC4(C)CC3CC(C)(C)C4)noc1-2 (centres undefined)	2%	6	-11%	13µM*	-1%	-17
CN1CCCC(CC2c3ccccc3Sc3ccccc32)C1 (centres undefined)	-8%	38	-22%	?	3%	-14
O=C(COC(=O)c1ccccc1Cc1ccccc1)Nc1ccc(SC(F)F)cc1	0%	-25	?	?	2%	-12
CC1=C(C(=O)O)N2C(=O)[C@@H](NC(=O)[C@H](N)C3=CCC=CC3)[C@H]2SC1	-5%	/	/	/	2%	/
Cc1ccc(NC(=O)C2CC(=O)N(c3ccc4c5c(cccc35)CC4)C2)cc1 (centres undefined)	-5%	10	-13%	10µM*	-7%	2
O=C(Nc1ccc(Cl)c(S(=O)(=O)N2CCOCC2)c1)c1ccccc1-c1ccc(C(F)(F)F)cc1	19%	1	2%	2.8µM*	-6%	-12
C=CCNC(=S)NNc1nc2sc3c(c2c(=O)[nH]1)CC(C)(C)OC3	-3%	0	0%	29%	28%	-21
CCCC(C)NC(=O)c1nc(-c2ccccc2)n(-c2ccccc2)n1 (centres undefined)	24%	0	-1%	8.9µM*	1%	-10
O=C(NCC(c1ccco1)N1CCc2ccccc21)C(=O)Nc1ccccc1F (centres undefined)	-15%	3	4%	?	10%	-23
Cc1cc(N2CCCCC2)nc2ccc(NC(=O)c3cccc(F)c3)cc12	/	/	?	11µM*	2%	/
Oc1cccc(-c2c3nc(c(-c4cccc(O)c4)c4ccc([nH]4)c(-c4cccc(O)c4)c4nc(c(-c5cccc(O)c5)c5ccc2[nH]5)CC4)C=C3)c1	-5%	/	/	/	6%	/
O=S(=O)(c1cccs1)N1CN(Cc2ccc(Cl)cc2)c2nc3ccccc3nc21	-5%	6	-8%	1%	-8%	18
CCN(CC)C(=O)C1CCCc2c1[nH]c1ccc(Cl)cc21 (centres undefined)	-7%	4	-16%	4.5µM*	2%	-11
Cc1cc(F)ccc1NC(=O)C(C(C)C)N1Cc2ccccc2C1=O (centres undefined)	/	/	4%	-1%	-14%	/
Cc1sc(NC(=O)C2c3ccccc3Oc3ccccc32)c(C(=O)OC(C)C)c1C	/	/	-2%	5%	-1%	/
CCCCOc1ccc(Br)cc1/C(C)=N/NC1=NCCN1	3%	-11	4.5µM*	2.8µM*	11%	?
CC(=O)c1ccc(NC2=NS(=O)(=O)c3ccccc32)cc1	/	/	0%	6%	-10%	/
COC(=O)C1C(=O)C2=C(CC1C)NC(C)=C(C(=O)OCCOc1ccccc1)C2c1ccc(C)o1 (centres undefined)	10%	12	-24%	11µM*	-6%	16
O=C(Nc1ccc2c(c1)OCCO2)C(C1CC1)n1c(=O)c(-c2cc3ccccc3[nH]2)nc2ccccc21 (centres undefined)	/	/	i	11µM*	/	/
CCC(=O)N1CCN(c2ccc(NC(=O)c3ccc([N+](=O)[O-])o3)cc2Cl)CC1	17%	3	?	89%	5%	-20
COc1ccc(NC(C)C(=O)Nc2ccc(C(C)(C)C)cc2)cc1Cl (centres undefined)	10%	-4	-21%	4.5µM*	-16%	-10
O=C(CN1CCN(S(=O)(=O)c2ccc(Br)s2)CC1)N1CCCCC1	-1%	-227*	-1%	?	-4%	13
SMILES	GLP1R ag	KCNH2 WT inh	GLP1R cytotox	GLP-1R inv ag	GLS inh	KCNH2 3.1 inh
COc1ccc(Cl)cc1NC(=O)c1ccc(CN2C(=O)CCn3nc(C)cc32)cc1	/	/	-26%	5%	-1%	/
O=C(CN1C(=O)NC2(CCCC2)C1=O)OCCOc1ccc(Cl)cc1	-6%	-2	4%	3%	-3%	-2
CCc1ccc(NC(=O)COC(=O)/C=C/c2ccco2)cc1	2%	18	6%	17%	0%	-121*
Cc1ccc(NC(=O)CN(C)C(=O)C(Sc2ccccc2)c2ccccc2)cc1 (centres undefined)	0%	-2	-26%	8.9µM*	-16%	-9
CCCCOC(=O)c1cccc(NC(=O)c2cc3ccccc3o2)c1	/	/	15%	-79%	-1%	/
COc1cc(C(=O)N2Cc3cc4ccccc4nc3C2C)cc(OC)c1OC (centres undefined)	-1%	4	-19%	42%	-2%	2
CN(C)c1ccc(CN(Cc2ccco2)C(=O)c2ccc(C(C)(C)C)cc2)cc1	/	/	0%	11µM*	9%	/
CCC(=O)C1=C(c2ccc(F)cc2)N(C(=O)CC)n2c(nnc2C2CCCCC2)S1	/	/	-1%	5%	9%	/
Cc1ccc(-n2nc3c(=O)n(CCCC(=O)NCc4ccc(Cl)cc4)nc(C)c3c2C)cc1	2%	-17	6%	?	5%	-8
O=[N+]([O-])c1ccc2nc[nH]c2c1	2%	-17	6%	1%	-6%	-84*
C=Cc1ccc(CN2C(=O)N(c3ccc(C)c(C)c3)S(=O)(=O)c3ccccc32)cc1	0%	/	-3%	?	4%	/
CC1CCN(C(=O)CN2C(=O)NC3(CCCCCC3)C2=O)CC1	6%	5	-5%	7%	4%	4
Cc1oc2c(c(C)cc3oc(=O)c(CC(=O)NCCc4ccccc4F)c(C)c32)c1C	/	/	17%	6%	-11%	/
CC(=O)c1ccc(-c2cc([C@H]3[C@H]4C=CC[C@@H](C)[C@@H]4C(=O)N3Cc3ccccc3)ccc2F)cc1	3%	-8	-6%	11µM*	7%	6

Bioassay records deposited in PubChem BioAssay by National Center for Advancing Translational Sciences (NCATS).
